Assay results as given in PubChem BioAssay AID588345 (Broad Institute, 2011).
Hit rate of the full screen: of about 1,300 compounds, about 850 (65%) were called active. Roughly 1% stayed inconclusive and do not appear here. The rule behind the calls is not given here. The set was probably picked from earlier hits. A selection follows. Measured potencies and affinities stand elsewhere.

Target: Dual specificity tyrosine-phosphorylation-regulated kinase 1A (Rattus norvegicus) (UniProt Q63470)
Assay: rat Dyrk1A kinase inhibitors, dose response, biochemical, cherry-pick, plate reader, 2124-01 (AID 588345)
Conditions: Dyrk1A kinase biochemical assay; series mostly up to 12 µM

outcome, inactive:
Cc1cc(=O)oc2ccc(OC(=O)c3cccc(S(=O)(=O)N4CCOCC4)c3)cc12
COc1cccc(Nc2nc(NCCO)c3ccccc3n2)c1
CCc1cc2c(NC3CCCC3)ncnc2s1
CCCCCC1CC(CC(C)C(=O)Nc2nncs2)C(=O)O1 (configuration not stated)
CCC(C)NC(=O)C1CCCN(S(=O)(=O)c2ccc3c(c2)CC(C)N3C(=O)C2CC2)C1 (configuration not stated)
Clc1ccc(C2CC(c3cccs3)n3ncnc3N2)c(Cl)c1 (configuration not stated)
O=C(Cn1c(-c2cncs2)nc2ccccc21)NCc1ccccc1
Cn1c(=O)[nH]c2cc3ccccc3cc21
S=c1sc2ccccc2n1CCc1ccncc1
COc1ccc(N(CC(=O)Nc2ccc3c(c2)OCCO3)S(=O)(=O)c2c(C)nn(C)c2C)cc1
CC(C)(C)C1=Nn2c(nnc2-c2ccccc2F)SC1
O=C(Nc1ccc2cn[nH]c2c1)c1c(Cl)cccc1Cl
COc1ccc(N/C=C2\C(=O)CCc3c2oc2cc(Cl)c(O)c(Cl)c32)cc1
Oc1c(Cl)c(Cl)c2ncccc2c1Cl
Oc1cccc2c(-c3nn[nH]n3)ccnc12
Fc1ccccc1-c1nc(-c2ccc(-c3nn[nH]n3)cc2)no1
COc1ccc(-c2cn[nH]c2C)cc1
Cc1cc(C)c(CN2CCN(C(=O)Cn3ccc(N)nc3=O)CC2)c(C)c1
CCCCCCCCCCCCN1[C@@H](CC(=O)OC)c2cc(C(F)(F)F)ccc2S1(=O)=O
CC(=O)c1cccc(NC(=O)Nc2ccc3c(c2)N(C)C(=O)CS3)c1
CSc1nnc(-c2cc3c(-c4ccccc4)nn(C)c3s2)n1C
Cn1cnc2c(=O)sc3ccccc3c21
O=C(C1CC(=O)N(C2CCCC2)C1)N1CCN(c2ccc(F)cc2)CC1 (configuration not stated)
c1csc(CNc2ncnc3ccc(-c4ccc5c(c4)OCCO5)cc23)c1
O=C(NCc1ccccc1)C1=C[C@H](c2ccccc2)C[C@H](OCc2ccc(CO)cc2)O1
c1ccc(-c2nnc(CSc3ccc4c(c3)OCCO4)o2)cc1
O=[N+]([O-])c1ccc2c(c1)C(=NO)c1cc(F)ccc1-2
O=C(O)CCC(=O)Nc1ccc(N2CCCCCC2)cc1
Cc1cccc(Nc2nc(N)c([N+](=O)[O-])c(N3CCC(C)CC3)n2)c1
CCC1NC(C(=O)O)Cc2c1[nH]c1ccccc21 (configuration not stated)
COC(=O)c1nccc2c1[nH]c1ccccc12
CC(C)C[C@H]1COCCS(=O)(=O)N1Cc1ccc(Cl)c(Cl)c1
